# Reference: PubChem BioAssay (NCATS)
# Results filed as inconclusive are left out. Activity calls are given as the source filed them. Unless noted, calls follow the shape of the dose curve; as a rule, active = well fitted inhibition curve with a large enough effect; inconclusive = small, poorly fitted or top-dose-only effect; inactive = no such curve, though single readings can be large or run the other way.
# Columns and labels:
# [1] = qHTS profiling of the MIPE4 collection as inhibitors of Plasmodium falciparum (HB3) proliferation (AID 743347; call rule not given here;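 also: plate controls were DMSO vehicle wells for no effect and artemisinin wells for full effect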); conditions: P. falciparum HB3 in erythrocytes, SYBR Green DNA, 72 h; at 28.5 µM (top of the series) unless noted
# Outline: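 Parasite DNA was quantified by SYBR Green I fluorescence (ex 485, em 535 nm) after overnight lysis in saponin/Triton buffer at room temperature. Cultures at 0.3% parasitemia and 2.5% hematocrit were first exposed to compound for 72 h at 37 C; signals were normalised to artemisinin (0.29 uM) and vehicle wells.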
# [2] = High-throughput drug toxicity screening in the BPDCN cell line Gen2.2 (AID 1224824; call rule not given here;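 also: cells exposed to compounds for 48 h before reading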); conditions: Gen2.2 BPDCN cells; at 45.8 µM (top of the series) unless noted
# Outline: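 Seed 500 exponentially growing Gen2.2 cells/well; add compounds by pin tool; incubate 48 h, 37 °C, 5% CO2; add CellTiter-Glo, 15 min RT; read luminescence. % activity vs DMSO (100%) and bortezomib (0%).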
# [3] = High-throughput drug toxicity screening in the BPDCN cell line Cal-1 (AID 1224825; call rule not given here); conditions: Cal-1 BPDCN cell viability, qHTS; at 45.8 µM (top of the series) unless noted
# Outline: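 Viability of the BPDCN line Cal-1 is measured as ATP-based luminescence (CellTiter-Glo) following 48 h incubation with compounds. Percent activity uses DMSO-treated wells as 100% and 9.2 uM bortezomib as 0%.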
# [4] = qHTS assay for measurement of the activity of small molecule inhibitors on Zika virus induced Caspase-3 activity in human iPSC derived neural progenitor cells (hNPCs) (AID 1224857); also: % of control where 0% means no effect; nearly all actives have a fitted effect of over 65% in size
# Outline: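 Percent inhibition of virus-induced caspase-3/7 luminescence (Caspase-Glo), scaled between uninfected cells and Zika-infected cells. hNPCs received compound 1 hr before ZIKV at 2 FFU/cell, with 6 hours infection at 37 C.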
# [5] = qHTS Screen of the MIPE 4.0 Collection Against Ewings Sarcoma (RDES) (AID 1259252); also: nearly all actives have a fitted effect of over 35% in size; also: potency is read from the fitted curve at half-maximal effect
# Outline: (§1)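 Measured: ATP luminescence (CellTiter-Glo) 10 min after reagent addition, following 48 h drug treatment. Relative luciferase units converted to percent activity, with no-cell wells as full and DMSO wells as zero inhibition.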
# [6] = qHTS Screen of the MIPE 4.0 Collection Against Ewings Sarcoma (TC71) (AID 1259253); also: nearly all actives have a fitted effect of over 40% in size; also: potency is read from the fitted curve at half-maximal effect
# Outline: as §1
# [7] = qHTS Screen of the MIPE 4.0 Collection Against Ewings Sarcoma (EW8) (AID 1259255); also: nearly all actives have a fitted effect of over 35% in size; also: potency is read from the fitted curve at half-maximal effect;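 as to viability: 100% = DMSO-treated cells and 0% = medium-only wells without cells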
# Outline: as §1
# [8] = qHTS Screen of the MIPE 4.0 Collection Against Ewings Sarcoma (TC32) (AID 1259256); also: nearly all actives have a fitted effect of over 45% in size; also: potency is read from the fitted curve at half-maximal effect
# Outline: as §1
# [9] = qHTS assay for measurement of the activity of small molecule inhibitors on Zika virus induced Caspase-3 activity in human astrocytoma cells (AID 1224859);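 also: plate controls were ZIKV-infected untreated cells for no effect and uninfected cells for full effect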
# Outline: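 Luminescent caspase-3/7 read-out (30 min reagent, room temperature) in human SNB-19 cells infected 6 h with ZIKV (2 FFU/cell) after 1 h compound pre-incubation; Data were normalised to uninfected and infected wells.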
# [10] = P-glycoprotein substrates identified in KB-3-1 adenocarcinoma cell line, qHTS therapeutic library screen (AID 1346986); also: nearly all actives have a fitted effect of over 60% in size;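 also: potency is read from the fitted curve at half-maximal effect; potency is for cytotoxicity meaning loss of cell viability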
# Outline: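 Using luminescence to quantify ATP, parental and P-gp-overexpressing KB cells were compared after 72 h compound titration. KB-8-5-11 was also run with the P-gp inhibitor tariquidar.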
SMILES,"growth, % of control [1] [%]","cell viability, % of control (lower = more cytotoxic) [2] [%]",viability (% of control) [3] [%],Potency [4],Potency [5],Potency [6],Potency [7],Potency [8],Potency [9],Potency [10]
C[C@@H](NCc1cc2ccccc2[nH]1)c1cccc2ccccc12,36.4,171,108,inactive,inactive,inactive,inactive,inactive,,
CC(C)(O)Cn1c(NC(=O)c2ccc(-c3cn[nH]c3)s2)nc2cc(CN3CCOCC3)ccc21,6.36,7.04,3.65,inactive,1.66 µM (active),1.66 µM (active),2.96 µM (active),3.32 µM (active),,
CCCCCCCCCCCC(CC1OC(=O)C1CCCCCC)OC(=O)C(CC(C)C)NC=O (stereo not drawn),3.37,82.8,89.4,inactive,inactive,inactive,,,inactive,
Cc1ccc(-n2[nH]c(C)c(N=Nc3cccc(-c4cccc(C(=O)O)c4)c3O)c2=O)cc1C,72.9,180,28.2,inactive,18.7 µM (active),11.8 µM (active),,6.62 µM (active),inactive,
COc1ccc(C[C@@H](C)[C@@H](C)Cc2ccc(OC)c(OC)c2)cc1OC,30.9,6.99,8.52,inactive,0.743 µM (active),1.18 µM (active),,inactive,inactive,
CNC(=O)Nc1ccc(-c2nc(N3CC4CCC(C3)O4)c3cnn(C4CCC5(CC4)OCCO5)c3n2)cc1,3.02,17.6,8.62,inactive,0.0469 µM (active),0.0132 µM (active),,0.0074 µM (active),inactive,41.1 nM (active)
C=CCNC1=C2C[C@@H](C)C[C@H](OC)[C@@H](O)[C@@H](C)C=C(C)[C@H](OC(N)=O)[C@@H](OC)C=CC=C(C)C(=O)NC(=CC1=O)C2=O,4.67,6.66,5.31,inactive,6.62 µM (active),3.72 µM (active),10.5 µM (active),0.372 µM (active),,
CC(C)c1cnn2c(NCc3ccccc3)cc(NCCCCCCN)nc12,2.16,4.58,3.93,inactive,3.72 µM (active),4.69 µM (active),18.7 µM (active),13.2 µM (active),,
CC(=O)C1=C(O)C=C2Oc3c(C(C)=O)c(O)c(C)c(O)c3C2(C)C1=O (stereo not drawn),99,141,103,inactive,inactive,inactive,,inactive,inactive,inactive
c1cncc(CN2CCC(n3ncc4c(N5CCOCC5)nc(-c5ccc6[nH]ccc6c5)nc43)CC2)c1,8.55,12.4,9.02,inactive,13.2 µM (active),13.2 µM (active),,5.9 µM (active),inactive,
CC[C@H]1OC(=O)[C@H](C)[C@@H](O[C@H]2C[C@@](C)(OC)[C@@H](O)[C@H](C)O2)[C@H](C)[C@@H](O[C@@H]2O[C@@H](C)C[C@H](N(C)C)[C@@H]2O)[C@](C)(O)C[C@@H](C)C(=O)[C@H](C)[C@@H](O)[C@]1(C)O,82.4,73.8,97,inactive,inactive,inactive,inactive,inactive,,
O=C(Nc1nnc(-c2ccco2)o1)c1cc(-c2ccccc2)nc2ccccc12,18.7,42.4,17.3,inactive,16.6 µM (active),16.6 µM (active),,13.2 µM (active),inactive,
CCc1c(O)cc(O)c(C(=O)c2ccc(OCCN3CCOCC3)c(OC)c2)c1CC(=O)N(CCOC)CCOC,7.26,4.9,16.5,inactive,0.662 µM (active),2.35 µM (active),,,inactive,
C=CC1=C(C(=O)O)N2C(=O)[C@@H](NC(=O)C(=NO)c3csc(N)n3)[C@H]2SC1,68.4,116,105,inactive,inactive,inactive,inactive,inactive,,
O=C1NCCc2[nH]c(-c3ccncc3)cc21,5.62,3.21,12.4,inactive,3.32 µM (active),2.64 µM (active),,5.26 µM (active),inactive,
CN(N=O)C(=O)N[C@H]1C(O)OC(CO)[C@@H](O)[C@H]1O (stereo partly drawn),68.3,97.4,96.8,inactive,inactive,inactive,,inactive,inactive,
CC(=O)ON=C1C(c2c(O)[nH]c3cc(Br)ccc23)=Nc2ccccc21,2.46,129,17.5,inactive,2.96 µM (active),9.35 µM (active),7.43 µM (active),7.43 µM (active),,
CN(C)c1ccc(C(=O)NCCCCCCC(=O)NO)cc1,2.69,15.8,4.88,inactive,0.662 µM (active),0.59 µM (active),,0.296 µM (active),inactive,
CC1(C)CC(O)CC(C)(C)N1[O],,152,102,,inactive,inactive,inactive,inactive,inactive,
C[C@H](NC(=O)[C@@H](O)c1cc(F)cc(F)c1)C(=O)N[C@@H]1C(=O)N(C)c2ccccc2-c2ccccc21,8.44,165,103,,inactive,20.9 µM (active),inactive,inactive,,
